In PubChem BioAssay AID686978 (National Center for Advancing Translational Sciences (NCATS), 2013) one finds Potency data, which are given here for 104 molecules.

The structures appear in SMILES notation. The whole screen tested about 420,000 compounds, of which about 64,000 (15%) were called active. Roughly 27% stayed inconclusive and do not appear here. Calls come from the whole dose curve; as a rule, active = well fitted inhibition curve with a large enough effect; inconclusive = small, poorly fitted or top-dose-only effect; inactive = flat fitted curve, though single readings scatter. Not all results are given here. A call without a number means that no potency is given here.
Potency is the fitted concentration of half-maximal effect.

The assay is described as follows: qHTS for Inhibitors of human tyrosyl-DNA phosphodiesterase 1 (TDP1): qHTS in cells in absence of CPT. Note: nearly all actives have a fitted effect of over 55% in size. The settings on record: DT40 Tdp1-/- hTDP1 cells, no CPT, ATP luminescence, 48 h; activity change, negative = growth inhibition: at 46.2 µM (top of the series). An excerpt: Human tyrosyl-DNA phosphodiesterase 1 (TDP1) is a novel repair gene, and we propose to use it as a new target for anticancer drug development. TDP1 is not an essential protein, but under treatment with topoisomerase I poison (camptothecin: CPT), TDP1 works as a critical factor for cell survival. To directly identify novel TDP1 inhibitors active in a cellular environment, we have knocked-out the Tdp1 gene in chicken DT40 cells (Tdp1-/-) and generated a complemented counterpart cells that contains a stable transfection of the human TDP1 gene (Tdp1-/-;hTDP1 cells). For the primary screen, Tdp1-/-;hTDP1 cells will be exposed to small molecules in the presence or absence of CPT, and their growth kinetics will be evaluated after 48 hours by measuring ATP activity. […] The hit compounds will then be evaluated in the presence or absence of CPT using Tdp1-/- cells. […] In tertiary assays, biochemical gel-based assays will be used to assess whether the hit compounds specifically target TDP1.
To this end, we have screened this cell line against the MLSMR in two primary screens. In one screen we add CPT and in the other we screen in the absence of CPT; this AID represents the screen where CPT was absent.
NIH Chemical Genomics Center [NCGC]
NIH Molecular Libraries Probe Centers Network [MLPCN]
Assay Submitter (PI): Yves Pommier, NCI
DT40-hTDP1 cells without 20 nM Camptothecin (add 20 microL of DMSO in 1 L of cell culture medium) were dispensed at 400 cells/5microL/well in tissue culture treated 1536-well white wall/solid bottom assay plates (Greiner Bio-One North America, NC, U.S.A.) using a Multidrop Combi 8 channel dispenser (Thermo Fisher, Waltham, MA, USA). 23 nL compounds and controls were transferred using the pin tool (Kalypsys, San Diego, CA, USA) to the assay plates. The assay plates were then incubated at 37 masculineC for a minimum 48 hr. Three microL of Cell Titer Glo solution was added to the plates and incubated at RT in dark for 30 min. Luminescence was read using ViewLux (Perkin Elmer) with 1 sec exposure slow speed, high gain and 2x binning.
In the case of `CC(C)NC(=O)COCc1cc(-c2ccc3c(c2)OCO3)on1`, the Potency result is “inactive”.
As to `CC(=O)Nc1ccc(S(=O)(=O)NC2(C(F)(F)F)C(=O)NC(C)=C2C#N)cc1` (centres undefined), the Potency entry is “inactive”.
Turning to `O=c1cc(Cl)c2ccccc2n1-c1ccccc1`, the Potency result was “inactive”.
`O=C(C1CCN(CC2CCCCC2)CC1)N1CCCC1`: the Potency result was “inactive”.
Under `CC12CCCCC1=CC(=O)CC2` (centres undefined) stands “inactive”.
As for `COc1ccc(CNC(=O)C2CCN(S(C)(=O)=O)CC2)cc1`, the entry is “inactive”; as for `COc1cc2ccccc2cc1C(=O)Nc1ccc(S(=O)(=O)Nc2cc(C)on2)cc1`, “inactive”.
As for `Cc1c(NC(=S)NC(=O)CCc2ccccc2)c(=O)n(-c2ccccc2)n1C`, the entry is “inactive”; as for `COc1ccccc1CNC(=O)CCCn1c(=O)c2ccccc2n(CC(=O)Nc2ccc(C)cc2Cl)c1=O`, “inactive”; as for `C=CCCC(=O)Nc1nc(C)c(-c2csc(Nc3ccc(Cl)cc3)n2)s1`, 13 µM (active).
In the case of `O=C(O)CCN(Cc1ccccc1)S(=O)(=O)c1c(Cl)cccc1Cl`, the Potency result was “inactive”.
Regarding `C/C(=N\NC(=S)NCc1ccccc1)C1CCCCC1`, the Potency is 6.51 µM (active).
As for `CC(C)[C@H](NC(=O)N1CCn2c1nc1ccccc12)C(=O)NCc1ccc2c(c1)OCO2`, the Potency result was “inactive”.
Regarding `CCN(CC)CCNC(=O)CN1N=C(c2ccc(OC)cc2)CCC1=O`, the Potency entry was “inactive”.
With `CC(C)(C)OC(=O)NC(Cc1ccccc1)C(=O)NC(CSC1CCCCO1)C(=O)NN` (centres undefined), the Potency result is “inactive”.
As for `O=C1CCCCC1Sc1ccc(Cl)cc1[N+](=O)[O-]` (centres undefined), the entry is “inactive”; as for `COc1ccccc1N=C(C)C1=C(O)COC1=O`, “inactive”; as for `CC(C)CNC(=O)COC(=O)/C=C/c1ccco1`, “inactive”.
Under `Cc1n[nH]c(C)c1S(=O)(=O)N1CCCC(C(=O)Nc2ccc(Br)cc2)C1` (centres undefined) stands 16.4 µM (active); under `CSc1nc(C)nc2c1c(=O)n(C)c(=O)n2C`, “inactive”.
Under `Cc1noc(C)c1C(=O)Nc1ccccn1` stands “inactive”; under `Cc1nn(CC(=O)NCc2ccccn2)c(C)c1[N+](=O)[O-]`, “inactive”; under `COc1ccc(CNC(=O)[C@@H]2CC=C[C@@H]3CCN(C4CC4)C(=O)[C@@H]32)cc1`, “inactive”.
As to `CCC1CCCCN1C(=S)NC(=O)c1ccco1` (centres undefined), the Potency entry was “inactive”.
As for `COc1cccc(OCCn2c(-c3ccc(Br)cc3)nc3ccccc3c2=O)c1`, the entry is “inactive”; as for `Cc1cc(Cl)c(S(=O)(=O)NCC2CCCO2)cc1OCC(N)=O` (centres undefined), “inactive”; as for `COc1cccc(CNc2nccn(-c3ccc(OC)c(OC)c3)c2=O)c1`, “inactive”.
On to `CN(C(=O)c1cccc(NC(=O)Cc2ccc(NC(=O)C3CCCN(C(=O)C4CCCC4)C3)cc2)c1)C1CCC1` (centres undefined), for which the Potency was 20.6 µM (active).
Under `CCN(CC)CCN1C(=O)C(=O)/C(=C(/O)c2ccccc2)C1c1ccccc1F` (centres undefined) stands “inactive”; under `CCOC(=O)CN1C(=O)C(=O)c2cc(C)ccc21`, 14.6 µM (active).
Turning to `O=C(c1cc(COc2c(F)cccc2F)on1)N1CCSCC1`, the Potency entry is “inactive”.
As for `CCOC(=O)c1c(NC(=O)c2ccc(Br)o2)sc2c1CCCC2`, the entry is “inactive”; as for `CCOC(=O)c1ccc(-n2c(C)nc3c(cnn3-c3ccccc3C)c2=O)cc1`, “inactive”; as for `O=C(Nc1ccccc1F)c1ccccc1-c1ccccc1`, “inactive”.
With `CCc1ccccc1NC(=O)c1cccs1`, the Potency entry is “inactive”.
Under `O=C(CCc1ccccc1F)N1CCN(c2ccccc2)CC1` stands “inactive”.
As for `O=CN1CCN(C(=O)c2ccc(Br)o2)CC1`, the entry is “inactive”; as for `C=CCC(NCc1ccco1)c1ccc(OC)cc1` (centres undefined), “inactive”; as for `CN(C)S(=O)(=O)c1ccc(NC(=O)COC(=O)c2n[nH]c3ccccc23)cc1`, 13 µM (active).
For the molecule `CC(C)(C)SCCNC(=O)c1cccc([N+](=O)[O-])c1`, the Potency result was “inactive”.
As for `Cc1ccc(NC(=O)CN2c3ccccc3S(=O)(=O)c3ccccc32)cc1F`, the Potency is 18.4 µM (active).
Take `COCCNC(=O)CSc1nc2c(n1-c1ccccc1)CCCC2`: the Potency result is “inactive”.
With `CCc1ccccc1NC(=S)Nc1cc(OC)c(NC(=O)C(C)C)cc1OC`, the Potency result is “inactive”.
In the case of `O=C(Nc1ccc(-n2cccn2)cc1)C1CCN(Cc2ccsc2)CC1`, the Potency entry was “inactive”.
As for `CC(=O)Nn1cc2c(=O)n(C)c(=O)n(C)c2c1`, the entry is “inactive”; as for `CC(CC(=O)O)C(=O)c1ccc(Cl)c([N+](=O)[O-])c1` (centres undefined), “inactive”.
Under `CN1C(=O)C2(OCCCO2)c2cc(Cl)ccc21` stands “inactive”; under `N#Cc1c(C(F)(F)F)cc(-c2ccccc2)nc1SCC(=O)N1CCOCC1`, “inactive”.
Regarding `CCN(C(=O)CSc1nnc(-c2ccc(OC(F)F)cc2)n1N)C1CCS(=O)(=O)C1` (centres undefined), the Potency entry was “inactive”.
Under `COc1cccc(CN2CCNC(=O)C2CC(=O)N(C)CCc2ccccn2)c1` (centres undefined) stands “inactive”; under `O=C(OCC(=O)c1cccs1)c1ccc([N+](=O)[O-])o1`, “inactive”; under `Cc1cc(C)cc(NS(=O)(=O)c2ccc(F)cc2)c1`, “inactive”.
As for `O=C(CN1C(=O)CCC1=O)Nc1ccc(S(=O)(=O)N2CCOCC2)cc1`, the entry is “inactive”; as for `Cc1nccn1CCC1CCCCN1C(=O)CCc1nnc(-c2ccsc2)o1` (centres undefined), “inactive”; as for `Cn1c(=O)c2c(nc(SCC(=O)Nc3ccc(F)cc3)n2Cc2ccccc2)n(C)c1=O`, 4.61 µM (active).
In the case of `CCOc1ccc(NC(=O)C2CCN(C(=O)N3CCOc4ccccc43)CC2)cc1`, the Potency was 20.6 µM (active).
As for `COc1ccc(CCNC(=O)C(=O)NCC2OCCN2S(=O)(=O)c2ccc(F)cc2)cc1OC` (centres undefined), the entry is “inactive”; as for `COc1ccc(C2CC(=O)Nc3c2c(=O)nc2c(C)cccn32)cc1OC` (centres undefined), “inactive”.
As for `O=C(c1ccc2c(c1)N(Cc1ccccc1F)C(=O)c1ccccc1S2(=O)=O)N1CCOCC1`, the entry is “inactive”; as for `Cc1ccc(C)n1-c1nnc(N2CCC(C(=O)NCc3ccccc3Cl)CC2)s1`, 18.4 µM (active); as for `Cc1cc(NS(=O)(=O)c2ccc(NC(=O)C(C)Oc3cccc(C)c3C)cc2)nc(C)n1` (centres undefined), “inactive”.
Take `COCCNc1nc(NCc2ccc(NC(C)=O)cc2)c2sccc2n1`: the Potency result is “inactive”.
Take `Cc1cc2nc3c(=O)n(Cc4ccccc4)c(=O)[nH]c3nc2cc1N`: the Potency result was “inactive”.
As for `COc1cc(C(C(=O)NC2CCCC2)N(C(=O)c2ccco2)c2ccccc2C(C)=O)cc(OC)c1OC` (centres undefined), the entry is “inactive”; as for `CN(CCc1ccccc1)C(=O)c1cccc(NC(=O)Cc2cccc(NC(=O)C3CCCN(C(=O)CCc4ccccc4)C3)c2)c1` (centres undefined), 13 µM (active).
As for `CCc1ccccc1NC(=O)CCOc1ccccc1`, the entry is “inactive”; as for `CCOC(=O)c1[nH]c2c(c1C)C(=O)CC(c1ccc(N(C)C)cc1)C2` (centres undefined), 13 µM (active).
In the case of `COc1ccc(Cl)cc1NC(=O)CSc1nc(-c2cccs2)cc(C(F)(F)F)n1`, the Potency is 20.6 µM (active).
As for `N#C/C(=C\N1CCOCC1)S(=O)(=O)c1ccc(Cl)cc1`, the entry is “inactive”.
In the case of `CCOC(=O)c1sc2nc(C)nc(Nc3ccc(OC)c(OC)c3)c2c1C`, the Potency entry is “inactive”.
For the molecule `CC(=O)c1ccc(NC(=S)NC(=O)CC(C)C)cc1`, the Potency result was “inactive”.
Under `COc1ccc(NC(=O)c2ccc(OC)cc2)cc1` stands “inactive”; under `CC1CN(C(=O)c2ccccc2NS(=O)(=O)c2cccc([N+](=O)[O-])c2)CC(C)O1` (centres undefined), “inactive”.
As for `O=C(Nc1ccccn1)C1CCN(S(=O)(=O)c2ccc3c(c2)OCCO3)CC1`, the entry is “inactive”; as for `COCCn1c(=O)c(-c2cc(F)cc(F)c2)nc2cnc(N3CCNCC3)nc21`, 23.1 µM (active); as for `C/C(=C/c1ccccc1)C(=O)N1CCN(c2ccccc2)CC1`, “inactive”.
Take `COC(=O)c1ccc(COC(=O)C2CCN(S(=O)(=O)c3c(Cl)cccc3Cl)CC2)o1`: the Potency entry was “inactive”.
Under `Fc1ccc(-c2ccc(NCCN3CCOCC3)nn2)cc1` stands “inactive”.
Under `Cc1c(Cl)cccc1NC(=S)NCC(O)c1ccccc1` (centres undefined) stands “inactive”; under `CCn1c(SCC(=O)Nc2ccc(Br)cc2)nc2sc3c(c2c1=O)CCN(C)C3`, “inactive”; under `COc1cc2c(cc1OC)/C(=C/C(=O)c1ccc(NC(C)=O)cc1)NCC2`, “inactive”.
`O=C(OCc1nnc(-c2ccccc2)o1)c1cc(=O)[nH]c2ccccc12`: the Potency result was “inactive”.
On to `CC1CCCCC1NC(=O)Cn1cnc2c1c(=O)n(C)c(=O)n2C` (centres undefined), for which the Potency result is “inactive”.
As to `N#CCCC(C#N)(c1cccnc1)N1CCOCC1` (centres undefined), the Potency result was “inactive”.
`COc1ccc(C2CC(c3cccs3)Nc3nnnn32)cc1` (centres undefined): the Potency entry was “inactive”.
Under `Oc1ccccc1-c1nc2ccc(Cl)cn2c1Nc1ccc2c(c1)OCCO2` stands 23.1 µM (active); under `Cc1nnc(SCC(=O)Nc2ccc(S(=O)(=O)Nc3ccc(Cl)nn3)cc2)s1`, “inactive”; under `Cc1cccc(C(=O)OCC(=O)NCC(C)C)c1O`, “inactive”.
As for `O=C(C1CCC1)N1CCN(S(=O)(=O)c2ccc([N+](=O)[O-])cc2)CC1`, the entry is “inactive”; as for `NC(=O)c1ccccc1N=Cc1ccc2ccccc2c1`, 16.4 µM (active); as for `CCCCNC(=O)CCn1c(=O)c2ccccc2n(Cc2cc(C)ccc2C)c1=O`, “inactive”.
With `COc1ccc(F)c(CN2CCC3(CCC(CNC(=O)c4ccn(C)n4)O3)CC2)c1` (centres undefined), the Potency result was “inactive”.
Under `CCCCOc1ccc(-c2ncc(C(=O)OCC)c(N)n2)cc1` stands “inactive”.
Under `COC(=O)c1sccc1NS(=O)(=O)c1ccc(F)cc1F` stands “inactive”; under `O=C(c1cc2cc(F)ccc2[nH]1)N1CCN(c2ccc(F)cc2)CC1`, “inactive”.
As to `O=C1CC(c2cccc(Br)c2)C2=C(CCCC2=O)N1` (centres undefined), the Potency result is “inactive”.
As for `CN(C)S(=O)(=O)c1ccc(C(=O)NCC(C)(C)N2CCOCC2)cc1`, the entry is “inactive”; as for `C=C(C)CNC(=S)/N=c1\scc(C)n1CC`, 20.6 µM (active).
Under `Cc1c(Nc2nc3ccccc3nc2NS(=O)(=O)c2cccs2)c(=O)n(-c2ccccc2)n1C` stands “inactive”; under `COc1ccc(CC(=O)Nc2ccc3c(c2)CCC3)cc1S(=O)(=O)N1CCOCC1`, “inactive”.
Under `CCOc1ccc(N=C2NC(=O)S/C2=C\c2ccc(O)cc2)cc1` stands “inactive”; under `COCCn1c(C)cc(C(=O)CSc2nc3ccccc3c(=O)n2C(C)COC)c1C` (centres undefined), 9.2 µM (active).
As to `CCOC(=O)NN1C(=O)c2ccccc2NC1c1ccccc1O` (centres undefined), the Potency is 23.1 µM (active).
For the molecule `CC(C)c1ccc(Nc2ncccc2C#N)cc1`, the Potency entry is “inactive”.
